Test results as given in PubChem BioAssay AID1063 (University of Pittsburgh Molecular Library Screening Center, 2008).
The whole screen tested about 200,000 compounds, of which about 18,000 (9%) were called active. Cut-off read from the data, not from the text of the source: active = inhibition above about 50%; inactive = the rest. The entries come from a sample that favours actives as a whole.

Experiment: antileishmanial activity against promastigotes – primary screen (AID 1063);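 note: promastigotes grown with compound for 44 hours at 28 °C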
Details: Leishmania major promastigotes, resazurin fluorescence viability; at 10 µM; hits give high values
With `CCOC(=O)C1CCN(C(c2cc3cc(C)cc(C)c3[nH]c2=O)c2nnnn2C2CCCCC2)CC1` (stereo unspecified) the inhibition was 88.6% (active).
In the case of `CC1=NNC(=O)C1CCC(=O)N/N=C\c1cccc(Cl)c1` (stereo unspecified), the inhibition is reported as 0.75% (inactive).
With `Cc1ccc(O)c(CCc2ccccc2)n1` the inhibition was 87.9% (active).
In the case of `Cc1ccc2cc(CN(c3ccc(C)c(C)c3)S(C)(=O)=O)c(=O)[nH]c2c1`, the inhibition is reported as 9.29% (inactive).
For `CCOP(=O)(OCC)C(Nc1cccc(C)c1)c1ccc(F)cc1` (stereo unspecified), the inhibition was 61.2% (active).
For `N/C(Cc1ccc([N+](=O)[O-])cc1)=N\OC(=O)C1CCCCC1`, the inhibition was -4.63% (inactive).
For `CC(C)OC(=O)CN1CCN(c2ccc(Cl)cc2)CC1`, the inhibition was -1.87% (inactive).
In the case of `Cc1nnc(SCCCCSc2nnc(C)c(=O)[nH]2)[nH]c1=O`, the inhibition is reported as -5.64% (inactive).
For `CC1(C)NC(=O)N(CCOc2cccc(Oc3ccccc3)c2)C1=O`, the inhibition was -11.3% (inactive).
With `CC1(C)OC(=O)C(=CNC(CO)C(=O)O)C(=O)O1` (stereo unspecified) the inhibition was -4.58% (inactive).
For `O=C1c2ccccc2NC(c2ccccc2O)N1NS(=O)(=O)c1ccccc1` (stereo unspecified), the inhibition was 7.23% (inactive).
In the case of `COc1ccc(-c2csc(NC(=O)COC(=O)c3ccc(Br)o3)n2)cc1`, the inhibition is reported as 95.2% (active).
In the case of `C=CCNCCCCOc1ccccc1`, the inhibition is reported as 34.8% (inactive).
In the case of `COc1ccc(Cn2c(-c3ccc(Cl)cc3)c[n+]3ccccc23)cc1`, the inhibition is reported as 99.2% (active).
In the case of `COc1ccc(C2CC(c3cccs3)=NN2C(=O)CSc2nncs2)cc1OC` (stereo unspecified), the inhibition is reported as 8.19% (inactive).
For `CN(C)CCOCCOc1ccc(Cl)c2ccccc12`, the inhibition was 98.1% (active).
For `COC(=O)c1ccc(C2C(Oc3ccccc3C)C(=O)N2CCc2ccc(OC)c(OC)c2)cc1` (stereo unspecified), the inhibition was 5.32% (inactive).
With `O=C(/C=C/c1ccc(F)cc1)NCCNC(=O)/C=C/c1ccc(F)cc1` the inhibition was -1.31% (inactive).
With `N=c1c2c(-c3ccccc3)c(-c3ccccc3)oc2ncn1Cc1ccco1` the inhibition was 33.3% (inactive).
In the case of `COc1cc(/C=C/C2=CC(C)(C)NC(=S)N2)cc(OC)c1OC`, the inhibition is reported as 0.1% (inactive).
With `Cc1cc(Cl)ccc1OCCCC(=O)NCc1ccncc1` the inhibition was -0.52% (inactive).
In the case of `CC(C)CN1CCNC(=O)C1CC(=O)N(C)CC1CCOCC1` (stereo unspecified), the inhibition is reported as 9.06% (inactive).
In the case of `COC(=O)N/N=C/c1ccc(/C=N/NC(=O)OC)cc1`, the inhibition is reported as -5.23% (inactive).
For `Cc1cccn2c(=O)c3cc(C#N)c(=NC(=O)c4cccnc4)n(CC4CCCO4)c3nc12` (stereo unspecified), the inhibition was 16.8% (inactive).
With `CCCCCC(=O)Nc1ccc(-c2cn3cccnc3n2)cc1` the inhibition was -7.19% (inactive).
With `CCN(CC)C(=O)CN(c1cccc([N+](=O)[O-])c1)S(=O)(=O)c1ccccc1` the inhibition was -3.8% (inactive).
In the case of `CNC(=S)N/N=C/c1ccc(OCc2ccccc2)c(Br)c1`, the inhibition is reported as 1.78% (inactive).
With `OC(CN=c1sc2ccccc2n1CC(O)COc1ccccc1)COc1ccccc1` (stereo unspecified) the inhibition was 63.1% (active).
In the case of `CC(=O)c1ccc(NC(=S)N(Cc2ccccc2)C(C)C2CC2)cc1` (stereo unspecified), the inhibition is reported as 11.1% (inactive).
For `Cc1cccc(N(C(=O)Cc2cccs2)C(C(=O)NC2CCCC2)c2ccsc2)c1` (stereo unspecified), the inhibition was 3.72% (inactive).
With `O=[N+]([O-])c1ccc(N2CCN(CC(O)COc3ccccc3)CC2)cc1` (stereo unspecified) the inhibition was 32.1% (inactive).
For `O=[N+]([O-])c1ccc(NCCCN2CCOCC2)c(Cl)c1`, the inhibition was 90.3% (active).
For `CCOc1ccc(CN2CCCN(C)CC2)cc1`, the inhibition was 54.1% (active).
For `Cc1ccc(C)c(Cn2cnc3c(oc4ccccc43)c2=O)c1`, the inhibition was -7.39% (inactive).
In the case of `COc1cccc(-c2nnc(NC(=O)c3ccc(S(=O)(=O)N(CC(C)C)CC(C)C)cc3)o2)c1`, the inhibition is reported as 100% (active).
In the case of `O=C(Nc1ccccc1Cl)/C(Cl)=C(\Cl)S(=O)c1ccccc1` (stereo unspecified), the inhibition is reported as 101% (active).
For `C=CCN1C2CCCC1CC(NC(=S)Nc1cccc(OC)c1)C2` (stereo unspecified), the inhibition was 54.3% (active).
With `O=C(C1CCCO1)N1CCN(C(=S)NC2CC2)CC1` (stereo unspecified) the inhibition was -5.96% (inactive).
With `COc1ccc(OCc2cn3c(C)cc(C)nc3n2)cc1` the inhibition was -3.26% (inactive).
For `O=C(Nc1cccc(F)c1)N1C2CCC1CC(O)(c1cccnc1)C2` (stereo unspecified), the inhibition was 4.96% (inactive).
In the case of `S=c1[nH]nc2c3c4c(sc3ncn12)CCCC4`, the inhibition is reported as 72.6% (active).
For `O=C(C1CCCN1S(=O)(=O)c1ccc(Br)cc1)N1CCOCC1` (stereo unspecified), the inhibition was 1.18% (inactive).
In the case of `COC(=O)c1nn(-c2cccc(Cl)c2)ccc1=O`, the inhibition is reported as -3.04% (inactive).
In the case of `Cc1ccnc(NS(=O)(=O)c2ccc(NC(=O)c3ccc(S(=O)(=O)N(C)C)cc3)cc2)n1`, the inhibition is reported as -6.03% (inactive).
With `COC(=O)c1c(NC(=O)CN2C(=O)NC(CCc3ccccc3)C2=O)sc2c1CCCCC2` (stereo unspecified) the inhibition was 28.1% (inactive).
For `COCCOC(=O)C1=C(C)Nc2nc(C)nn2C1c1ccccc1` (stereo unspecified), the inhibition was 1.25% (inactive).
With `Cc1c(Cl)cccc1NC(=S)N(Cc1ccccc1)Cc1cccnc1` the inhibition was 90.4% (active).
For `Cn1cccc1/C=C1\SC(=O)N(CC(=O)Nc2ccc(F)cc2)C1=O`, the inhibition was -0.17% (inactive).
With `Cc1ccccc1-n1c(SCC(=O)NCc2cccs2)nnc1-c1ccncc1` the inhibition was 53% (active).
In the case of `Cc1cccc(NC(=O)N(Cc2cc3cc(C)cc(C)c3[nH]c2=O)CC2COCCO2)c1` (stereo unspecified), the inhibition is reported as 37.5% (inactive).
In the case of `OCCNCCCCOc1ccccc1F`, the inhibition is reported as 19.1% (inactive).
With `Cc1ccccc1-c1nc(C#N)c(NCc2ccco2)o1` the inhibition was -3.77% (inactive).
With `Cc1ccc(NC(=S)NC(=O)c2ccc(-c3ccccc3)cc2)c(C)c1` the inhibition was -4.31% (inactive).
For `CC(=O)Nc1ccc(S(=O)(=O)NC2(C(F)(F)F)C(=O)NC(C)=C2C#N)cc1` (stereo unspecified), the inhibition was -4.23% (inactive).
In the case of `Cc1ccccc1NCC(=O)N/N=C\c1ccc([N+](=O)[O-])s1`, the inhibition is reported as 101% (active).
With `CC(=O)Nc1ccc(S(=O)(=O)N2CCN(CCCOc3cc(C)ccc3C)CC2)cc1` the inhibition was 72.8% (active).
For `COc1ccc(S(=O)(=O)NCC2CCCN(C(=O)c3occc3C)C2)cc1` (stereo unspecified), the inhibition was -1.89% (inactive).
In the case of `O=[N+]([O-])c1ccc(Sc2n[nH]c(-c3ccco3)n2)nc1`, the inhibition is reported as 4.36% (inactive).
With `COCC(=O)N=Nc1c(O)[nH]c2ccccc12` the inhibition was -1.1% (inactive).
In the case of `COc1ccc(CCNS(=O)(=O)c2ccc(F)cc2)cc1OC`, the inhibition is reported as -4.28% (inactive).
In the case of `C=CCn1c(=NC(=O)c2cccs2)sc2cc(NC(C)=O)ccc21`, the inhibition is reported as 9.06% (inactive).
For `CCN(CCn1cccn1)Cc1nc(-c2ccc(C(=O)OC)cc2)no1`, the inhibition was 5.81% (inactive).
With `CCCNC(=O)c1c(Cl)cnn1-c1ccc(C)cc1` the inhibition was 6.12% (inactive).
With `O=C(NCCN1CCOCC1)c1cc(Sc2cccc(Cl)c2)nc2ccccc12` the inhibition was 1.33% (inactive).
For `Cc1ccccc1CN1C[C@@H]2C[C@@H](c3cn(C)nc3-c3ccccc3)N3CCC[C@@]23C1=O`, the inhibition was 9.77% (inactive).
In the case of `CC(C)OC(=O)Cn1nc(C(F)(F)F)c2c1CCCC2`, the inhibition is reported as -5.66% (inactive).
For `COc1ccc(-c2csc(NC(=O)COC(=O)Cc3ccc(Cl)cc3Cl)n2)cc1`, the inhibition was 1.41% (inactive).
In the case of `CCOc1ccc2[nH]c(=O)c(C(c3nnnn3CCOC)N3CCOCC3)cc2c1` (stereo unspecified), the inhibition is reported as -4.07% (inactive).
For `COc1cc2c(cc1O)[C@H](Cc1ccc(Oc3cc(C[C@@H]4NCCc5cc(OC)c(O)cc54)ccc3O)cc1)NCC2`, the inhibition was 2.59% (inactive).
With `CCC(CC)c1nnc(NC(=O)c2nn(C)c(=O)c3ccccc23)s1` the inhibition was 8.15% (inactive).
With `Cc1cccc(NC(=S)NC(=O)c2ccc(Br)o2)c1` the inhibition was -3.34% (inactive).
In the case of `CC1=NN(C(=O)CCCc2ccccc2)C(O)(C(F)(F)F)C1` (stereo unspecified), the inhibition is reported as -11.2% (inactive).
With `COCCNC(=O)/C(C#N)=C/c1nc(N(C)C)n(-c2ccc(F)cc2)c1Cl` the inhibition was 10.3% (inactive).
With `COc1ccc(N(C(=O)c2cccnc2)S(=O)(=O)c2ccc3c(c2)n(C)c(=O)n3C)cc1` the inhibition was 0.4% (inactive).
With `Cc1nc(CN2CCN(C(=O)CCc3nnc(Cc4c[nH]c5ccccc45)o3)CC2)cs1` the inhibition was 0.41% (inactive).
In the case of `O=C1CS(=O)CN1c1ccc(Oc2ccccc2)cc1` (stereo unspecified), the inhibition is reported as -2.75% (inactive).
For `O=C1NC(c2ccc(-c3ccccc3[N+](=O)[O-])o2)C(C(=O)c2ccc(Cl)cc2)C(O)(C(F)(F)F)N1` (stereo unspecified), the inhibition was 57.7% (active).
For `Cn1nc(-c2ccccc2)c(CO)c1Sc1ccccc1`, the inhibition was 18.3% (inactive).
In the case of `CCOC(=O)c1[nH]cnc1C(=O)Nc1ccccc1C`, the inhibition is reported as 4.69% (inactive).
In the case of `COCCN(C(=S)Nc1ccccc1OC)C1CCN(C(C)C)CC1`, the inhibition is reported as -1.11% (inactive).
For `O=C(O)c1cccc(NC(=S)N/N=C/c2c[nH]c3ccccc23)c1`, the inhibition was -4.34% (inactive).
In the case of `CCOC(=O)c1oc2ccccc2c1NC(=O)c1cccs1`, the inhibition is reported as -2.52% (inactive).
For `O=C(Nc1ccc(NC(=O)c2ccco2)c(Cl)c1)c1cccc([N+](=O)[O-])c1`, the inhibition was -5.27% (inactive).
With `O=C1OCC2=C1C(c1ccccc1)CC(=O)N2c1cccc(F)c1` (stereo unspecified) the inhibition was 7.11% (inactive).
In the case of `c1ccc2c(c1)OCCOCCOCCO2`, the inhibition is reported as -1.98% (inactive).
With `COc1cc(CNC2CCCCC2)c(Br)cc1OC1CCCC1` the inhibition was 60.8% (active).
With `CCOC(=O)C1=C(C)NC(C)=C(C(=O)OCC)C1c1ccccn1` the inhibition was 8.25% (inactive).
In the case of `CCOC(=O)CSC1=N/C(=C/c2ccc(-n3cncn3)cc2)C(=O)N1C(C)=O`, the inhibition is reported as 8.27% (inactive).
With `COc1ccccc1N1CCN(C(=O)c2cn(-c3ccccc3)nc2-c2cccnc2)CC1` the inhibition was 84.2% (active).
In the case of `COc1cccc(-c2cc(C(=O)N/N=C/c3ccc(OC)c(COC(C)=O)c3)c3ccccc3n2)c1`, the inhibition is reported as 10.4% (inactive).
In the case of `O=C(NNC(=O)C1CCN(c2ncccn2)CC1)c1ccccc1`, the inhibition is reported as -7.74% (inactive).
